# Shown are actives, neighbours in structure and some others; about 6.5% of the full set was active somewhere.
# PMK inhibit = S. pneumoniae PMK inhibitors, primary screen, biochemical, mevalonate pathway, pilot trial included | phosphomevalonate kinase (Streptococcus pneumoniae D39) | purified PMK, PK/LDH-coupled NADH absorbance 340 nm | inhibition, % at 10 µM | 0.49% of 65,000 active | AID 539, 2006;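 active = top-ranked compounds by inhibition in the single 10 µM screen, taking a fixed number of the strongest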;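 note: 0% = full reaction with DMSO carrier and 100% = background rate without enzyme reaction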
# NADH enzymes = inhibitors of PK/LDH coupling enzymes, profiling panel, artefact control, biochemical, MLSMR library | 0.02% of 65,000 active | coupled PK/LDH NADH assays, four targets | IC50, µM (highest dose often 10 µM), without a hit: top-dose inhibition;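 active = single-dose screening hits from any of four coupled enzyme assays that gave an IC50 when retested across doses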;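 note: the DPM-DC format reads NADH fluorescence rather than 340 nm absorbance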
# Spn DPM-DC inh = S. pneumoniae DPM-DC inhibitors, primary screen, biochemical, PK/LDH-coupled NADH fluorescence. diphosphomevalonate decarboxylase (Streptococcus pneumoniae D39). 0.49% of 65,000 active. calls only at 10 µM. purified DPM-DC. AID 556, 2006;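 active = the 320 compounds with the highest percent inhibition in the single-dose primary screen, excluding strongly autofluorescent ones, cut at about 32% in these data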;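 note: kinetic rate of NADH fluorescence loss reporting ADP formed by the decarboxylase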
# MK inhibit = S. pneumoniae MK inhibitors, primary screen, biochemical, PK/LDH-coupled NADH absorbance. 0.48% of 65,000 active. AID 555, 2006. purified MK, PK/LDH-coupled NADH absorbance 340 nm. mevalonate kinase [Streptococcus pneumoniae D39]. inhibition, % at 10 µM;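 active = ranked among the strongest by inhibition in the single 10 µM screen, a fixed top-ranked set picked for dose follow-up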
# Abs 340nm = compound light absorbance at 340 nm, profiling panel, artefact control, biochemical, MLSMR library, data from PS, PMK, MK assays; AID 708, 2007; 65,000 tested, under 10 active; fold change at 10 µM; compound absorbance at 340 nm, fold over control;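 active = at 10 µM dose, initial 340 nm absorbance at least 2 fold that of control wells; inactive = change under 2 fold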;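 note: initial absorbance extrapolated from kinetic A340 decline of NADH oxidation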
# Autofluor 339 = intrinsic fluorescence of library compounds, ex339/em460 – biochemical, MLSMR library, data from DPM-DC assay, artefact control, profiling panel | fluorescence fold increase at 10 µM | compound autofluorescence, ex339/em460 nm, NADH buffer; active compounds read high; 1 = no-compound wells, NADH background | 5.5% of 65,000 active | AID 709, 2007;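 active = at 10 µM, mean starting fluorescence two-fold or more over control wells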;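 note: signal is the first read of a kinetic run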
# Numbers without * were called inactive; i = inactive; x = not tested or not shown; + = active, no number; [ ] = another dose, or the depositor's remark.
SMILES,PMK inhibit,NADH enzymes,Spn DPM-DC inh,MK inhibit,Abs 340nm,Autofluor 339
CCNc1nc(NCc2ccccc2)nc(Oc2ccc(=O)[nH]n2)n1,4.0,4.0%,i,7.0,1.03,2.63*
CCCNC(=O)N1CCN(S(=O)(=O)c2ccc(C)c(C)c2)CC1,3.0,4.0%,i,0.0,1,1.03
CCOc1cc2[nH]c(=O)n(CCCCC(=O)NC3CCCCC3)c(=O)c2cc1OCC,2.0,5.0%,i,3.0,1.06,2.45*
CSc1nc2nc(C)cc(-c3ccccc3)n2n1,1.0,7.0%,i,10.0,1.04,1.73
CS(=O)(=O)N1CCCC(C(=O)NCc2cccs2)C1 (centres undefined),25.0*,8.0%,i,0.0,1.02,1.05
COc1ccc(-n2c(N)c(C(=O)NCc3ccco3)c3nc4ccccc4nc32)c(OC)c1,15.0,3.0%,x,10.0,1.04,2.92*
CCOC(=O)CC1C(=O)NCCN1C(=O)c1cc2c(=O)n3ccccc3nc2s1 (centres undefined),2.0,2.0%,x,2.0,1.16,2.08*
COc1ccc2cc3cc(C(=O)NCc4ccc5c(c4)OCO5)oc3nc2c1,11.0,6.0%,x,0.0,1.03,5.07*
CCOC(=O)c1cc2c(ccn2C)n1CC(=O)N1CCN(c2ccccc2OC)CC1,11.0,6.0%,i,8.0,1.04,1.18
O=C(CCCc1c[nH]c2ccccc12)N1CCN(c2ccc(N3CCOCC3)nn2)CC1,1.0,3.0%,x,5.0,1.04,2.15*
O=C(CP(=O)(c1ccccc1)c1ccccc1)Nn1cnnc1,0.0,3.0%,i,7.0,1.03,1.03
COc1ccc(C(=O)N(Cc2nc(-c3ccc(C)cc3)no2)C2CCCCC2)cc1OC,9.0,7.0%,i,12.0,1.02,1.09
CN(C)S(=O)(=O)c1cccc(-c2nnc(SCc3ccc4c(c3)OCCO4)o2)c1,6.0,5.0%,i,10.0,0.98,1.03
O=c1oc2cc(O)ccc2c2oc3cc(O)ccc3c12,8.0,5.0%,x,5.0,1.01,2.43*
COc1ccc(N2CCN(C(=O)c3ccc(CNc4c(N5CCOCC5)c(=O)c4=O)cc3)CC2)cc1,4.0,4.0%,i,8.0,1.06,1.07
COC(=O)C(Cc1cnc[nH]1)NC(=O)C1CCC(=O)N1 (centres undefined),16.0,7.0%,i,4.0,0.99,1.06
NC(=O)c1nn(-c2ccccc2)nc1NC(=O)CN1CCCCC1,5.0,2.0%,i,0.0,1.03,1.35
Cc1cc(S(=O)(=O)N2CCN(c3ccc(F)cc3)CC2)c(C)s1,0.0,0.0%,i,0.0,1.03,1.06
O=C(O)c1c[nH]c2ccc(S(=O)(=O)N3CCOCC3)cc12,10.0,6.0%,i,8.0,1.01,1.04
CN1CCCc2cc3c(C(F)(F)F)cc(=O)oc3nc21,5.0,5.0%,x,4.0,1.04,2.21*
C=CCn1c(N)c(C(=O)OC(C)CC)c2nc3ccccc3nc21 (centres undefined),16.0,8.0%,x,0.0,1.09,2.12*
CCOc1ccccc1NC(=O)C1CCN(S(=O)(=O)c2cccc3cccnc23)CC1,13.0,7.0%,i,8.0,1.06,1.07
CCOc1ccc2[nH]c(=O)c(CN(CCO)C(=O)c3ccc(Br)cc3)cc2c1,42.0*,19.0%,i,1.0,1.09,2.65*
CCC(NS(=O)(=O)c1ccc(C)cc1)C(=O)Nc1ccc(NC(C)=O)cc1 (centres undefined),8.0,7.0%,i,9.0,1.02,1.11
CC(C)(C)c1cc(Cc2ccccc2)[nH]n1,5.0,4.0%,i,6.0,1.05,1.05
SMILES,PMK inhibit,NADH enzymes,Spn DPM-DC inh,MK inhibit,Abs 340nm,Autofluor 339
COc1ccccc1-c1cc(C(F)(F)F)nc(S(=O)(=O)CCCC(=O)Nc2cc(C)on2)n1,5.0,3.0%,x,0.0,1.01,3.71*
CCOC(=O)N1CCN(c2ncnc3c2oc2nc(C)c4c(c23)CC(C)(C)OC4)CC1,3.0,3.0%,i,5.0,1.04,1.21
O=C(c1cnn2c(C(F)F)cc(-c3ccccc3)nc12)N1CCSCC1,7.0,7.0%,i,11.0,1.07,1.19
CCCCc1cc(=O)oc2cc(OCc3nn[nH]n3)c(Cl)cc12,12.0,7.0%,i,3.0,1.12,2.48*
CCOC(=O)N1CCN(C(=O)CCSc2ccccc2)CC1,0.0,1.0%,i,4.0,1.03,1.11
Cc1cc(OCC(=O)N2CCOCC2)cc2oc(=O)c3ccccc3c12,0.0,0.0%,x,0.0,1.02,2.89*
COc1ccc2nc(NC(=O)CN(c3ccc(C)cc3)S(=O)(=O)c3c(C)nn(C)c3C)sc2c1,3.0,2.0%,i,2.0,1,1.08
Cc1ccc(-n2c(=O)[nH]c3c(C(N)=O)nc(-c4ccc(C)o4)nc32)cc1,15.0,8.0%,i,3.0,1.03,2.36*
N#CC(c1nc2ccccc2nc1N1CCCC1)S(=O)(=O)c1cccs1 (centres undefined),9.0,11.0%,i,9.0,1.05,2.68*
Cc1c2cccn2cc[n+]1C,0.0,3.0%,x,6.0,0.99,3.76*
CCOC(=O)Cn1c(C)c(C#N)c2ccccc21,3.0,1.0%,i,0.0,1.03,0.98
COC(=O)Nc1c(C(=O)OC)cc(OC)c(OC)c1OC,12.0,7.0%,i,8.0,1.04,1.21
CCOC(=O)C1CCCN(Cc2cc(Br)c(OC)cc2OC)C1 (centres undefined),0.0,17.0%,i,50.0*,1.08,1.12
CCOC(=O)c1sc(NCCNc2nc(C)c(C(=O)OCC)s2)nc1C,2.0,1.0%,i,2.0,1.09,1.12
COCCCNC(=O)C12CCC(C)(C(=O)C1)C2(C)C (centres undefined),0.0,3.0%,i,9.0,1.03,1.1
Nc1nc(N2CCCCC2)nc2ccccc12,8.0,9.0%,x,9.0,1.06,3.89*
O=C1CSc2ccc(C(=O)N3CCN(c4ccccn4)CC3)cc2N1,10.0,4.0%,i,2.0,1.01,1.14

# Screening results: PubChem BioAssay, SRMLSC
